This passage reports growth results from PubChem BioAssay (NCI).

Some test systems named below: NCI-H23 lung; NCI-H226 lung; NCI-H322M lung; HOP-62 NSCLC; NCI-H460 lung; HOP-92 NSCLC; NCI-H522 lung; A549/ATCC NSCLC; 786-0 renal; COLO 205 colon; DU-145 prostate; K-562 leukemia; MALME-3M melanoma; MDA-MB-231 breast; RXF 393 renal; SF-268 CNS; SF-295 CNS; SF-539 CNS; UACC-257 melanoma; M14 melanoma.
What all share (test): NCI-60 one-dose screen, 48 h (100 = growth as untreated, 0 = no growth, -100 = all killed)
Holding throughout (conditions): 10 µM unless noted

Compounds without any hit were thinned out: in the full panel of roughly 83,000, 20% have a hit.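 Single-dose data. Exposure time 48 hours. Values below 10 considered active.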 A number with no mark means an inactive call. Active and inactive are the calls of the source.

As for `Nc1ncc(-c2ccc3ncnc(N4CCc5cc(F)c(Cl)cc54)c3c2)cc1C(F)(F)F`, the growth with NCI-H23 lung was 47.6%; with NCI-H226 lung it was 28.3%; in the test with NCI-H322M lung it was 19.8%; in the test with HOP-62 NSCLC, 33.1%; in the test with NCI-H460 lung it was 28.2%; in the test with HOP-92 NSCLC, 10.1%. The growth is 20.3% with NCI-H522 lung; 21.4% in the test on A549/ATCC NSCLC; 15.8% with 786-0 renal; 41.8% in the test on COLO 205 colon; 33.5% with DU-145 prostate; 15% in the test on K-562 leukemia. The growth in the test on MALME-3M melanoma was 13.6%; in the test with MDA-MB-231 breast, 23.9%; with RXF 393 renal it was -33.6% (active); in the test on SF-268 CNS, 34.1%; in the test with SF-295 CNS it was 26%; in the test on SF-539 CNS, 8.36% (active). Also, the values for the growth in the test on UACC-257 melanoma and with M14 melanoma were 48.2% and 33.8%, respectively.

For `CC1=C2[C@@H](CC1)[C@]1(C)O[C@@](C(C)C)(C[C@H]1OC(=O)CO)[C@H]2OC(=O)CCCc1ccccc1`, the growth with NCI-H23 lung is 81.4%; in the test on NCI-H226 lung it was 61.4%; in the test on NCI-H322M lung, 90%; in the test with HOP-62 NSCLC it was 39.5%; with NCI-H460 lung it was 68%; in the test with HOP-92 NSCLC, 37.4%. In addition, the growth with NCI-H522 lung is 45.1%; in the test with A549/ATCC NSCLC, 58.4%; with 786-0 renal, 79.2%; in the test with COLO 205 colon, 55.1%; in the test with DU-145 prostate, 75.8%; with K-562 leukemia, 53.9%. The growth in the test on MALME-3M melanoma was 57.3%; in the test with MDA-MB-231 breast, 88.2%; in the test with RXF 393 renal, 86.2%; in the test with SF-268 CNS it was 73.4%; in the test with SF-295 CNS it was 78.5%; in the test with SF-539 CNS, 96.6%. In addition, the figures for the growth in the test with UACC-257 melanoma and in the test with M14 melanoma were 85.1% and 77.5%, respectively.

Turning to `COC12C=C/C(=C(/C(=O)OCc3ccccn3)C(=O)CCCCCCCCC3(OC)C=C/C(=C(/C(=O)OCc4ccccn4)C(=O)CCCCCCCC1)O3)O2`, the growth in the test on NCI-H23 lung is -37.4% (active); in the test on NCI-H226 lung, -69.4% (active); with NCI-H322M lung, -60% (active); in the test with HOP-62 NSCLC, 20%; with NCI-H460 lung, -15.5% (active); in the test with HOP-92 NSCLC it was -59% (active). Moreover, the growth with NCI-H522 lung was -12.9% (active); in the test with A549/ATCC NSCLC, 9.81% (active); in the test on 786-0 renal, -72.5% (active); in the test on COLO 205 colon, -15.6% (active); with DU-145 prostate, -24.5% (active); in the test on K-562 leukemia, -0.106% (active). The growth with MALME-3M melanoma is -60.1% (active); with MDA-MB-231 breast, 7.85% (active); with RXF 393 renal, -82.5% (active); in the test with SF-268 CNS, -8.87% (active); in the test with SF-295 CNS, -25.7% (active); with SF-539 CNS, -28.3% (active). Besides, the growth with UACC-257 melanoma was 11%; with M14 melanoma, -23.3% (active).

Turning to `CS(=O)(=O)c1cccc(Nc2ncc3cc(-c4ccccc4Cl)ccc3n2)c1`, the growth is 26.7% in the test on NCI-H23 lung; 31.1% with NCI-H226 lung; 26.8% with NCI-H322M lung; 15.3% in the test with HOP-62 NSCLC; 5.47% (active) with NCI-H460 lung; -1.06% (active) in the test with HOP-92 NSCLC. The growth in the test on NCI-H522 lung was -44.3% (active); with A549/ATCC NSCLC, 13.8%; in the test on 786-0 renal, 12.2%; in the test with COLO 205 colon, -8.05% (active); with DU-145 prostate, 18.6%; with K-562 leukemia it was 1.05% (active). Further, the growth in the test with MALME-3M melanoma is 11.8%; in the test with MDA-MB-231 breast it was 3.46% (active); in the test on RXF 393 renal, -14.3% (active); in the test with SF-268 CNS it was 19.9%; in the test with SF-295 CNS it was 20.9%; in the test with SF-539 CNS, -10.5% (active). Also, the growth in the test on UACC-257 melanoma was 24.8%; with M14 melanoma, 5.89% (active).

As to `CC(CN)[C@@H]1CC[C@]2(CO)CC[C@]3(C)[C@H](CC[C@@H]4[C@@]5(C)CCC(NCCO)C(C)(C)[C@@H]5CC[C@]43C)[C@@H]12` (stereo not given in full), the growth in the test on NCI-H23 lung is 89.6%; with NCI-H226 lung it was 95.8%; in the test on NCI-H322M lung, 86.8%; in the test on HOP-62 NSCLC, 86.6%; with NCI-H460 lung, 4.46% (active); in the test on HOP-92 NSCLC, 61.6%. Moreover, the growth in the test with NCI-H522 lung is 59.3%; in the test on A549/ATCC NSCLC, 59.2%; with 786-0 renal, 59.2%; with COLO 205 colon, 67.5%; in the test with DU-145 prostate, 63.5%; in the test on K-562 leukemia, -49.4% (active). Besides, the growth is -35.5% (active) in the test with MALME-3M melanoma; 13.6% with MDA-MB-231 breast; 58.6% with RXF 393 renal; 60.6% with SF-268 CNS; 70.9% with SF-295 CNS; 65.8% with SF-539 CNS. Besides, the values for the growth with UACC-257 melanoma and in the test on M14 melanoma were 84.9% and -2.37% (active), respectively.

For the compound `CCOC(=O)/C=C1\S/C(=N\Nc2cc(=O)[nH]c3ccc(OC)cc23)N(c2ccccc2)C1=O`, the growth in the test on NCI-H23 lung was 94%; with NCI-H226 lung it was 93.2%; in the test with NCI-H322M lung it was 101%; with HOP-62 NSCLC it was 97.5%; with NCI-H460 lung, 110%; with HOP-92 NSCLC, 89.7%. In addition, the growth with NCI-H522 lung is 83.3%; in the test with A549/ATCC NSCLC, 104%; with 786-0 renal, 94.4%; in the test on COLO 205 colon, 95.7%; in the test with DU-145 prostate, 98.6%; in the test with K-562 leukemia it was 86.5%. The growth in the test with MALME-3M melanoma is 101%; with MDA-MB-231 breast, 107%; in the test with RXF 393 renal it was 111%; in the test on SF-268 CNS, 101%; with SF-295 CNS, 102%; with SF-539 CNS it was 97.4%. Also, the growth with UACC-257 melanoma was 102%; in the test with M14 melanoma, 99.9%.

As for `Cn1cc(-c2ccc3c(Nc4cccc(NC(=O)Nc5cccc(F)c5)c4)ncnc3c2)cn1`, the growth with NCI-H23 lung is 47.1%; with NCI-H226 lung, 67.8%; in the test with NCI-H322M lung it was 40.7%; with HOP-62 NSCLC it was 42.8%; in the test on NCI-H460 lung, 29.1%; with HOP-92 NSCLC it was 53.6%. Further, the growth in the test on NCI-H522 lung was 26.5%; in the test with A549/ATCC NSCLC, 28.7%; in the test with 786-0 renal, 18.1%; with COLO 205 colon, 4.23% (active); with DU-145 prostate it was 41.8%; with K-562 leukemia, 4.38% (active). The growth in the test on MALME-3M melanoma is 27.5%; in the test with MDA-MB-231 breast, 41.8%; with RXF 393 renal, -13.9% (active); in the test on SF-268 CNS, 46.7%; in the test with SF-295 CNS it was -13.2% (active); in the test on SF-539 CNS, 20.4%. Further, the growth is 63.9% in the test on UACC-257 melanoma and 41.3% in the test with M14 melanoma.
